Test results taken from PubChem BioAssay (NCI).
This is part of a sample that, as a whole, favours compounds with a hit. Of some 83,000 tested, about 20% had one in any assay.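 Plates (96-well) were seeded with cells, treated with compound at one concentration, and incubated for 48 hours before percent growth was determined.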 Unmarked numbers belong to inactive results. Calls of active or inactive are those of the source. Rule for the calls: active = growth percent below 10; inactive = the rest.

What was measured:
Test in all cases: NCI-60 one-dose screen, 48 h (100 = growth as untreated, 0 = no growth, -100 = all killed)
Settings in all cases: 10 µM unless noted
NCI-H23 lung = tested on: NCI-H23 lung
NCI-H226 lung = tested on: NCI-H226 lung
NCI-H322M lung = tested on: NCI-H322M lung
HOP-62 NSCLC = tested on: HOP-62 NSCLC
NCI-H460 lung = tested on: NCI-H460 lung
HOP-92 NSCLC = tested on: HOP-92 NSCLC
NCI-H522 lung = tested on: NCI-H522 lung
A549/ATCC NSCLC = tested on: A549/ATCC NSCLC
786-0 renal = tested on: 786-0 renal
DU-145 prostate = tested on: DU-145 prostate
K-562 leukemia = tested on: K-562 leukemia
MALME-3M melanoma = tested on: MALME-3M melanoma
MDA-MB-231 breast = tested on: MDA-MB-231 breast
RXF 393 renal = tested on: RXF 393 renal
SF-268 CNS = tested on: SF-268 CNS
SF-295 CNS = tested on: SF-295 CNS
SF-539 CNS = tested on: SF-539 CNS
UACC-257 melanoma = tested on: UACC-257 melanoma
M14 melanoma = tested on: M14 melanoma

Compound | growth (NCI-H23 lung) | growth (NCI-H226 lung) | growth (NCI-H322M lung) | growth (HOP-62 NSCLC) | growth (NCI-H460 lung) | growth (HOP-92 NSCLC) | growth (NCI-H522 lung) | growth (A549/ATCC NSCLC) | growth (786-0 renal) | growth (DU-145 prostate) | growth (K-562 leukemia) | growth (MALME-3M melanoma) | growth (MDA-MB-231 breast) | growth (RXF 393 renal) | growth (SF-268 CNS) | growth (SF-295 CNS) | growth (SF-539 CNS) | growth (UACC-257 melanoma) | growth (M14 melanoma)
COc1cc2ccccc2cc1C(=O)NC(=S)Nc1ccc(-c2nc3ccccc3[nH]2)cc1 | 72.9% | 102% | 90.9% | 79.9% | 69.1% | 93.7% | 89.6% | 92.1% | 38% | 56.1% | 75.6% | 48% | 52.9% | 86.2% | 62% | 80.5% | 14.7% | 98% | 79.3%
Nc1nc(Nc2ccc(Cl)cc2)nn1S(=O)(=O)c1ccc(-c2ccc(F)cc2)cc1 | 92% | 84.4% | 109% | 84.3% | 70.9% | 75.7% | 75.3% | 71.9% | 92.1% | 88.7% | 83.5% | 113% | 87.8% | 92.3% | 76.3% | 99.1% | 94% | 107% | 89.8%
CN1C[C@@H](c2ccc(Cl)cc2)[C@]2(NC(=S)N(c3ccc(F)c(Cl)c3)C2=O)[C@@]12C(=O)NC1C=CC(Cl)=C[C@H]12 (stereo not given in full) | 51.9% | 59.8% | 74.6% | 79.8% | 32.8% | -7.71% (active) | 43.2% | 53% | -68% (active) | 67.3% | 10.3% | 91.2% | 31.6% | 21.3% | 54% | 46.8% | 73.5% | 65% | -31.2% (active)
COc1ccc(C2CC(c3ccccc3)=NN2c2nc(C)c(C(C)=O)s2)cc1 (stereo not given) | 99.3% | 101% | 98.6% | 101% | 106% | 95.4% | 88.3% | 98.7% | 101% | 102% | 95% | 95.2% | 96.6% | 94.1% | 91.3% | 99% | 94.3% | 102% | 97.3%
[2H]c1nc(Nc2ncc(F)c(-c3cc(F)c4nc(C)n(C(C)C)c4c3)n2)c([2H])c([2H])c1CN1CCN(C([2H])([2H])C([2H])([2H])[2H])CC1 | 50.6% | 49.1% | 44.6% | 47% | 53.1% | 66.9% | 58.1% | 38.8% | 39% | 66.2% | 49.6% | 79.5% | 65.2% | 1.53% (active) | 64.5% | 57.8% | 72.1% | 52.3% | 47.5%
CCNCCNc1cc(-c2ccc(Cl)cc2)c(C#N)c2nc3ccccc3n12 | 44.7% | 56% | 2.72% (active) | 1.55% (active) | -55.1% (active) | 53.9% | -41.7% (active) | 6.12% (active) | -57.9% (active) | 26.4% | -48.1% (active) | -80.2% (active) | -57.4% (active) | -82.9% (active) | -12.6% (active) | -77.6% (active) | -91.4% (active) | -79.4% (active) | -70.7% (active)
N#C/C(=C\c1ccc(Br)cc1)n1nnc2cc(Cl)c(Cl)cc21 | 32.3% | 36.3% | 56.7% | 53.1% | 56.7% | 33.2% | 6.95% (active) | 67.4% | 43.8% | 34% | 8.99% (active) | 67.5% | 33% | -6.31% (active) | 59.2% | 65.8% | 49.8% | 52.4% | 31.3%
Cc1cnc(Nc2ccc(OCCN3CCCC3)cc2)nc1NCc1ccco1 | 70.9% | 45.8% | 81.9% | 60.4% | 72.8% | 54.8% | 70.1% | 76.3% | 60.7% | 83.8% | 12.9% | 105% | 55.6% | 48% | 68.5% | 84% | 68.7% | 96% | 96.3%
CCN(CC)CCOC(=O)N1c2ccccc2Sc2ccccc21 | 104% | 95.2% | 89.7% | 88.7% | 103% | 73.1% | 68.7% | 88.9% | 91.4% | 99.9% | 90.7% | 91.4% | 81.9% | 98.3% | 102% | 93.8% | 100% | 102% | 93.4%
O=S(=O)(NCCNc1cc(-c2c(-c3cccc(O)c3)nc3sccn23)ccn1)c1ccc(Br)cc1 | 76.2% | 62.3% | 81.1% | 102% | 54.1% | 74.9% | 66.1% | 50.1% | 52.7% | 57.9% | 34.5% | 78.8% | 72.8% | 60% | 41.3% | 69% | 75.2% | 89.1% | 60.8%
CC(C)(C)N1CC(OC(N)=O)C1 | 91.2% | 98.2% | 98.6% | 100% | 113% | 96.2% | 114% | 71.8% | 96.4% | 109% | 130% | 106% | 97.7% | 29.1% | 109% | 113% | 98% | 4.43% (active) | 97.6%
O=C(/C=C/C12c3ccccc3C(c3ccccc31)C1C(=O)N(c3ccc(Cl)cc3)C(=O)C12)c1ccccn1 (stereo not given) | -22.6% (active) | -49.3% (active) | 11.3% | 5.06% (active) | -32.3% (active) | -53.7% (active) | -6.34% (active) | 5.63% (active) | -60.7% (active) | -86.5% (active) | 4.62% (active) | -52% (active) | -16% (active) | -88.6% (active) | 8.62% (active) | -9.27% (active) | -52.7% (active) | 2.58% (active) | -1.41% (active)
C=C(CNCCc1ccc(O)cc1)[C@@H]1CC[C@]2(COC3CCCCO3)CC[C@]3(C)[C@H](CC[C@@H]4[C@@]5(C)CCC(NCCO)C(C)(C)[C@@H]5CC[C@]43C)[C@@H]12 (stereo not given in full) | -81% (active) | -54.2% (active) | -96.5% (active) | -89.2% (active) | -79.9% (active) | -80.8% (active) | -77.3% (active) | -88.6% (active) | -90.2% (active) | -91.9% (active) | -66.1% (active) | -86.4% (active) | -94.3% (active) | -88.9% (active) | -87.9% (active) | -82.4% (active) | -91.9% (active) | -85.6% (active) | -86.8% (active)
CN1CCN(CCCOc2ccc3nc(Nc4cc(Cl)cc(Cl)c4)ccc3c2)CC1 | -40.7% (active) | -9.2% (active) | -55.5% (active) | -87.5% (active) | -76.2% (active) | -27% (active) | -81.4% (active) | -81% (active) | -75.6% (active) | -84.1% (active) | -61.8% (active) | -54.4% (active) | -73.2% (active) | -60.6% (active) | -78.9% (active) | -75.9% (active) | -86.5% (active) | -81.5% (active) | -62.2% (active)
CC(=O)OCCc1ccccc1 | 86.9% | 108% | 103% | 78.1% | 110% | 85.7% | 84.7% | 107% | 91.8% | 134% | 79.2% | 87.8% | 110% | 107% | 128% | 101% | 103% | 100% | 78.6%
